± gives the standard deviation of the averaged measurements.
system: HCC1569; assay: cell number relative to DMSO (% of DMSO); higher = more cells (less growth inhibition / toxicity); conditions: concentration: 10 µM; 24 h
Procedure, shortened: (§1)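 Using 384-well plates with 800 cells per well in RPMI plus 10% FBS, HCC1569 and TDF cells were exposed to compounds at 10 µM, in triplicate, for 24 h at 37 °C. Imaging of six fields per well at ×10 followed H1.0 and DAPI staining. The reported quantity, H1.0 nuclear intensity or cell number, is a median of replicates given as percent of the plate control, and HCC1569 values were smoothed for positional effects.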
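Also: TDF denotes transformed human dermal fibroblasts of mesenchymal origin.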

Point of comparison: CSc1nc(-c2ccnc(NC(C)c3ccccc3)c2)c(-c2ccc(F)cc2)[nH]1 (stereo not drawn) [p38 MAP Kinase Inhibitor III], cell number 94.8. Against it:
- Cl.OC(CCN1CCCCC1)(c1ccccc1)C1CCCCC1 (stereo not drawn) [Trihexyphenidyl hydrochloride] — higher, 103
- NC(=S)c1ccc[n+](C2OC(COP(=O)([O-])OP(=O)(O)OCC3OC(n4cnc5c(N)ncnc54)C(OP(=O)([O-])O)C3O)C(O)C2O)c1.[Na+] (stereo not drawn) [Thio-NADP sodium] — lower, 94.1
- O=c1c2ccccc2nc2n1CCc1c-2[nH]c2ccccc12 [Rutaecarpine] — higher, 102 ± 6.6

system: TDF; assay: as above; conditions: concentration: 10 µM; 24 h
Procedure, shortened: as §1

Point of comparison: CCCCCCCCCC(=O)NC(CN1CCOCC1)C(O)c1ccccc1 (racemic), cell number 93.9. Against it:
- Cc1ccc(NC(=O)c2ccc(CN3CCN(C)CC3)cc2)cc1Nc1nccc(-c2cccnc2)n1 [Imatinib] — higher, 101
- C[N+](C)(C)CC(O)CC(=O)[O-].Cl (racemic) — higher, 120
- CCN1CCN(c2cc3c(cc2F)c(=O)c(C(=O)O)cn3C2CC2)CC1 [Enrofloxacin] — higher, 106
- CC1(C)CNc2cc(NC(=O)c3cccnc3NCc3ccncc3)ccc21 [Motesanib] — lower, 91.4
- Cc1ccc(C(=CCN2CCCC2)c2ccccn2)cc1.Cl [Trans-triprolidine.HCl] — higher, 95.5
- O=c1c2ccccc2[nH]c(=S)n1CCN1CCC(=C(c2ccc(F)cc2)c2ccc(F)cc2)CC1 [Diacylglycerol Kinase Inhibitor II] — within error, 93.8 ± 1.5
- Br.Br.N=C(N)SCCN [2-(2-Aminoethyl)isothiourea dihydrobromide] — lower, 85.8
- O=C(Nc1cccc(Cl)c1)Nc1ncc(CCNc2ncnc3ccsc23)s1 — lower, 42.9
- O=C1CCC(c2ccc(-n3ccnc3)cc2)=NN1 [Imazodan] — lower, 93.8
- CCCn1cnc2c1c(=O)n(CCCCC(C)=O)c(=O)n2C [Propentofylline] — higher, 113
- COC(=O)C1C(O)CCC2CN3CCc4c([nH]c5ccccc45)C3CC21.Cl (stereo not drawn) [Rauwolscine hydrochloride] — higher, 117
- OCCOc1ccc(/C(=C(/CCCl)c2ccccc2)c2ccccc2)cc1 [2-{4-[(1Z)-4-chloro-1,2-diphenyl-1-butenyl]phenoxy}ethanol] — higher, 96.7
- COC(=O)CNC(=O)C(=O)OC [methyl 2-(2-methoxy-2-oxoethylamino)-2-oxoacetate] — higher, 109
- O=C1NCCN1CCN1CCC(c2cn(-c3ccc(F)cc3)c3ccc(Cl)cc23)CC1 — lower, 39.3
- CC(CCc1ccc(O)cc1)NCCc1ccc(O)c(O)c1.Cl (stereo not drawn) [Dobutamine hydrochloride] — higher, 95.7
- Cl.O.O=C(O)CN(CCN(CC(=O)O)Cc1ccccc1O)Cc1ccccc1O — higher, 98.8
- C=CC(N)CCC(=O)O (racemic) — higher, 99
- CC12C=Cc3occc3C1CCC13CC(=O)C(CCC12)C3 (stereo not drawn) [16-Oxokahweol] — higher, 98.5
- N#Cc1c(O)c2c(-c3ccc(-c4ccccc4O)cc3)csc2[nH]c1=O — lower, 92.5
- CC1C(=O)OC2C(O)C34C5CC(C(C)(C)C)C36C(OC(=O)C6O)OC4(C(=O)O5)C12O (stereo not drawn) [Ginkgolide B] — higher, 104
- CCCCc1oc2ccccc2c1C(=O)c1cc(I)c(OCCN(CC)CC)c(I)c1.Cl [Amiodarone hydrochloride] — lower, 92
- O=C(OC12CC3CC(CC(C3)C1)C2)c1ccc(NCc2cc(O)ccc2O)cc1 [1-adamantyl 4-[(2,5-dihydroxybenzyl)amino]benzoate] — lower, 62.1
- CN(C)c1nc(N(C)C)nc(N(C)C)n1 [Altretamine] — higher, 108.4 ± 0.31
- CC1=NN(c2ccc(C(=O)O)cc2)C(=O)/C1=C\c1ccc(-c2cc(C)c(C)cc2[N+](=O)[O-])o1 — lower, 87.2
- CC(N)=NCCCC[C@H](N)C(=O)O.Cl [L-N6-(1-Iminoethyl)lysine hydrochloride] — higher, 109
- CCC1(c2ccccc2)C(=O)NCNC1=O [Primidone] — higher, 97.2
- Cc1ccccc1/N=N/c1ccc(NC(=O)c2ccnn2C)c(C)c1 — higher, 98.7
- CCCCCCCCCCCCCC=CC(O)C(N)CO (stereo not drawn) [Sphingosine] — higher, 101 ± 6.5
- CNC(=C[N+](=O)[O-])NCCSCc1ccc(CN(C)C)o1.Cl [Ranitidine.HCl] — higher, 106
- CCCCC1(C2CCCC2)Cc2cc(OCC(=O)O)c(Cl)c(Cl)c2C1=O (stereo not drawn) [R(+)-Butylindazone] — higher, 107
- COc1nc(C)nc(Cl)c1NC1=NCCN1.Cl [Moxonidine hydrochloride] — higher, 102
- COc1ccc2c(c1OC)C(=O)OC2C1c2c(cc3c(c2OC)OCO3)CCN1C (racemic) — higher, 96.2
- Cc1cccc2c3c(ccc12)C1=C(C(=O)C3=O)C(C)CO1 (stereo not drawn) [Dihydrotanshinone] — lower, 33.6
- CC(C)(C)c1nc2c3cc[nH]c(=O)c3c3cc(F)ccc3c2[nH]1 — higher, 103
- CSc1nc(-c2ccnc(NC(C)c3ccccc3)c2)c(-c2ccc(F)cc2)[nH]1 (stereo not drawn) [p38 MAP Kinase Inhibitor III] — higher, 107
- Cl.OC(CCN1CCCCC1)(c1ccccc1)C1CCCCC1 (stereo not drawn) [Trihexyphenidyl hydrochloride] — higher, 104
- NC(=S)c1ccc[n+](C2OC(COP(=O)([O-])OP(=O)(O)OCC3OC(n4cnc5c(N)ncnc54)C(OP(=O)([O-])O)C3O)C(O)C2O)c1.[Na+] (stereo not drawn) [Thio-NADP sodium] — higher, 100
- O=c1c2ccccc2nc2n1CCc1c-2[nH]c2ccccc12 [Rutaecarpine] — higher, 103.4 ± 0.87
